Assay in all cases: log2 fold change, soluble protein after heating vs DMSO (PISA); higher = thermal stabilisation; K562 cells, 10 uM, 30 min; active = over 0.2 and 3.5 SD of the protein, either way, in both replicates (recomputed)
Compound in experiment [1]: C1=CC=C(C=C1)[C@H](COC2=CC3=C(C=C2)NC(=O)N3)NC(=O)C4=CC=CN(C4=O)CC5=CC(=C(C=C5)F)F
A digest of the protocol: (§1)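 Quantification of soluble protein used TMTpro 16plex LC-MS/MS, with channel sums equalised. Samples were the supernatant after 21,000xg for 90 min of pooled aliquots from K562 cells (2×10^6 cells/mL) treated with 10 μM compound for 30 min, heated for 3 min over 48°C-58°C, and extracted in PBS with 0.5% NP-40 at 4°C. Values, from duplicates, describe thermal stability against control samples on a log2 fold-change scale.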

Compound in experiment [2]: CC1=C(SC2=C1C(=N[C@H](C3=NN=C(N32)C)CC(=O)N)C4=CC=C(C=C4)Cl)C
A digest of the protocol: as §1

Compound in experiment [3]: CC1=C2C(=CC=C1)N=C(N(C2=O)C3=CC=CC=C3C)CN4C=NC5=C(N=CN=C54)N
A digest of the protocol: as §1

Compound in experiment [4]: Cc1sc2c(c1C)C(c1ccc(Cl)cc1)=N[C@@H](CC(=O)OC(C)(C)C)c1nnc(C)n1-2
In short, it runs like this: as §1

Compound in experiment [5]: c1ccc([C@@H]2C[C@H]2NC2CCNCC2)cc1
In short, it runs like this:
as §1

Targets with a hit are over-represented here; the source holds about 7,900 in all. About 0.6% of all pairs of compound and target were hits. A number with no mark means an inactive call.

Chain of UniProt O43861 (O43861 whole entry, looked up): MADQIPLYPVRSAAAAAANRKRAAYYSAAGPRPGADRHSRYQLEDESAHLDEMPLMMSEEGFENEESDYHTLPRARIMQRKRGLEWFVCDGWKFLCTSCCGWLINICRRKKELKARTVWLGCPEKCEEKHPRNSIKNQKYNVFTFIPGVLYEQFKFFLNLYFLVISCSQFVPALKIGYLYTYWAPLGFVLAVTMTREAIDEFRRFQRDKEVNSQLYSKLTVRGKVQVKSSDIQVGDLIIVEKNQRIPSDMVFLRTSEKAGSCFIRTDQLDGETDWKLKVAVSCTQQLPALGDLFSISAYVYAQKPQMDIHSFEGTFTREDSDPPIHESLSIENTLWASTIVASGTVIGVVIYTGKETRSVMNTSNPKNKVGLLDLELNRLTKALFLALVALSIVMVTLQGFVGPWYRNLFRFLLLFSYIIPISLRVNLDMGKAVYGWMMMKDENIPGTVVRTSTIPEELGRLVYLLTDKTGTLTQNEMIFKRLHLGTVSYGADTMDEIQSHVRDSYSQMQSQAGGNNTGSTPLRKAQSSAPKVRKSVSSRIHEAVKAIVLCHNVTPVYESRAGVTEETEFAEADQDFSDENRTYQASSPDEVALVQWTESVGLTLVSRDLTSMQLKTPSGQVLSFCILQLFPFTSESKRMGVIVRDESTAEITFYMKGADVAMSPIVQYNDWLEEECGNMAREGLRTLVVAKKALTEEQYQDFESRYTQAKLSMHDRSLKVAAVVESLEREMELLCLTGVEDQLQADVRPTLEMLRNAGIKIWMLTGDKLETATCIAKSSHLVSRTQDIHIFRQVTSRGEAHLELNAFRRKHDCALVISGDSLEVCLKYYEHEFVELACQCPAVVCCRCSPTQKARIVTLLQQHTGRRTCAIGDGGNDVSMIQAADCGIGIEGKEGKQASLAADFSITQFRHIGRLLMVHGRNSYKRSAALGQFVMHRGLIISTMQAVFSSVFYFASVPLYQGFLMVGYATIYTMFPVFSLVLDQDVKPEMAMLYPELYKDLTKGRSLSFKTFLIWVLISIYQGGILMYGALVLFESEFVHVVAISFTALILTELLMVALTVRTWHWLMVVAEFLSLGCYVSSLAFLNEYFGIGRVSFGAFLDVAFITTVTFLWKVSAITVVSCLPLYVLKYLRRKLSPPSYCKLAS
Chain of UniProt Q9ULC5 (Q9ULC5 whole entry, looked up): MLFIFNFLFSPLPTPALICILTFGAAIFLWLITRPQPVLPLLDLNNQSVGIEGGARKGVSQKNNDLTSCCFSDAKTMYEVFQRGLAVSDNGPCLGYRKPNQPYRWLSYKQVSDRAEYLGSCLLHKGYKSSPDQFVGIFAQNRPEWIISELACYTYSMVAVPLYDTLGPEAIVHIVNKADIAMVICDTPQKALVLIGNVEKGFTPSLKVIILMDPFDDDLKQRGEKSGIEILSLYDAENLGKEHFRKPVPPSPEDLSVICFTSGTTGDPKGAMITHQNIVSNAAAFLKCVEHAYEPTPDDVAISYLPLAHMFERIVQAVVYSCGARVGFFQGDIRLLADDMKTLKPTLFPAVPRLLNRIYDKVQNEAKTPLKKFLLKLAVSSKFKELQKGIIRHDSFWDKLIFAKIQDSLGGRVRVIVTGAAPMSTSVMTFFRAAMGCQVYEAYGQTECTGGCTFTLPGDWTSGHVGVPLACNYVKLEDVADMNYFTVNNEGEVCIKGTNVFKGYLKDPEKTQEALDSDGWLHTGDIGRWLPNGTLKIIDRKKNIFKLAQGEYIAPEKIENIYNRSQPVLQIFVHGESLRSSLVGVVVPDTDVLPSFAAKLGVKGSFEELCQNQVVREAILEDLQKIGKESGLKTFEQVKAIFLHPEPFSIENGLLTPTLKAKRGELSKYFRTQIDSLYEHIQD
Chain of UniProt Q9NSY1 (Q9NSY1 whole entry, looked up): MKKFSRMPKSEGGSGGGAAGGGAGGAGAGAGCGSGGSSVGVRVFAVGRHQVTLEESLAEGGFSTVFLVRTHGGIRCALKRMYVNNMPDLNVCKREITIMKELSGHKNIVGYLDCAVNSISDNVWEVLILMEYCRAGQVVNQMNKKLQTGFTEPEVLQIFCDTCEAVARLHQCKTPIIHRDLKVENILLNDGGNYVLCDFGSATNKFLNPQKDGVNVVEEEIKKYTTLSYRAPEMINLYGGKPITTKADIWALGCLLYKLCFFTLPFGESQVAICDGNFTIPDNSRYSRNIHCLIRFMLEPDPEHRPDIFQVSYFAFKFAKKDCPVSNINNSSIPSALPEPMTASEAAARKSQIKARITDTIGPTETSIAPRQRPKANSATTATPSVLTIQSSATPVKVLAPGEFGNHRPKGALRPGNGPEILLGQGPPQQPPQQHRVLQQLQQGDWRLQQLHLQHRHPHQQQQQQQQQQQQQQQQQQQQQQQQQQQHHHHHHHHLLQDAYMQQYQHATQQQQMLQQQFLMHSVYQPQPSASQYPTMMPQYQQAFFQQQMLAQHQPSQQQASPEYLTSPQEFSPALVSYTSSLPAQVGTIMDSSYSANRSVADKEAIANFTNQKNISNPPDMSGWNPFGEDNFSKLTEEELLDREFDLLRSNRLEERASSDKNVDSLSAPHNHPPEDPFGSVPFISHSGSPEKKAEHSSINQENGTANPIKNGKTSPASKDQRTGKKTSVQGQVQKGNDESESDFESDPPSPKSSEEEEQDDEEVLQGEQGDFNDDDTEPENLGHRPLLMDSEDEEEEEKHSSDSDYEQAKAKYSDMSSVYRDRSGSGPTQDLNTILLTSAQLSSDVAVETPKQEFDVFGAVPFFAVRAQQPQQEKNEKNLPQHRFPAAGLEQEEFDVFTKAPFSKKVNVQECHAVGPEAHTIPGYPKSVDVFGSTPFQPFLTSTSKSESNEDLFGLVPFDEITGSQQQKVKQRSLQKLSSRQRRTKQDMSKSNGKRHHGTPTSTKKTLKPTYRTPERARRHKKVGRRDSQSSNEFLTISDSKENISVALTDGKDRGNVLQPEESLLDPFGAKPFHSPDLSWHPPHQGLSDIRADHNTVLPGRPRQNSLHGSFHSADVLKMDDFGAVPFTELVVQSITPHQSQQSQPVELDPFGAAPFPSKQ
Chain of UniProt Q9BX63 (Q9BX63 whole entry, looked up): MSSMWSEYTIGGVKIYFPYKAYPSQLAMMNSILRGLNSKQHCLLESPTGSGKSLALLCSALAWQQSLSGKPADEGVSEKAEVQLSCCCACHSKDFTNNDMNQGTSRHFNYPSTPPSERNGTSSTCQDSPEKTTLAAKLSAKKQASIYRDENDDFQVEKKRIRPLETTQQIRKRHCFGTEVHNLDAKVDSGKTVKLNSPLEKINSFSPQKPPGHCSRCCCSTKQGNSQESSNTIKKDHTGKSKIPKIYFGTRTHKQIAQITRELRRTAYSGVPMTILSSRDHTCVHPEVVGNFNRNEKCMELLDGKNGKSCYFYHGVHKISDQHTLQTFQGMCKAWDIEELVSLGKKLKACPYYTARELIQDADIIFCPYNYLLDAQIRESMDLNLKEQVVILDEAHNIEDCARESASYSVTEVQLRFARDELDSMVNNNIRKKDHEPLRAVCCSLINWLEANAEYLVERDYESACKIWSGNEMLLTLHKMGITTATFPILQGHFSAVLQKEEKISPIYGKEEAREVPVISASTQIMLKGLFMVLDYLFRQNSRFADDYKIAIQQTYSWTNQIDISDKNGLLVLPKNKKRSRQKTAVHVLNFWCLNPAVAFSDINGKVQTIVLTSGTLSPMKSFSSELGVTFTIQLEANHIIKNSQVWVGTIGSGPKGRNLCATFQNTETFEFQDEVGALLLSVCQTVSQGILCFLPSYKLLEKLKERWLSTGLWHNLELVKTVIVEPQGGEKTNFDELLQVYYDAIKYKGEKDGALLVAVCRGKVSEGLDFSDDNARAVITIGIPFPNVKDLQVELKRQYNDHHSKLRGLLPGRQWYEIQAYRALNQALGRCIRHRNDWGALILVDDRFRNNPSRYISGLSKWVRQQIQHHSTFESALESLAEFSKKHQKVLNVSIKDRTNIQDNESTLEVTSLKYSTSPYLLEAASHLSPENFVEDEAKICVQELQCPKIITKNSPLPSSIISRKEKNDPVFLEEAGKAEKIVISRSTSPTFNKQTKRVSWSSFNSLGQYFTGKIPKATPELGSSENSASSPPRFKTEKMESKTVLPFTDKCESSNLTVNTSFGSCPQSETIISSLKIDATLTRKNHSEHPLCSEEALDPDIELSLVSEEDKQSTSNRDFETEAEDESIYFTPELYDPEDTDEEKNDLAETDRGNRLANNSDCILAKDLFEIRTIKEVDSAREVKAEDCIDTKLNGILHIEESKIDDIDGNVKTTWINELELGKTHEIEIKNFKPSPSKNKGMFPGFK
Chain of UniProt P24666 (P24666 whole entry, looked up): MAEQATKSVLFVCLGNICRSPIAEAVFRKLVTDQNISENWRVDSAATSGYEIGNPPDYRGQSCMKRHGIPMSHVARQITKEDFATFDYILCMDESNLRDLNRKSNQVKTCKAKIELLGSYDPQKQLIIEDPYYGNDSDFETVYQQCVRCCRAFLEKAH
Chain of UniProt Q7Z569 (Q7Z569 whole entry, looked up): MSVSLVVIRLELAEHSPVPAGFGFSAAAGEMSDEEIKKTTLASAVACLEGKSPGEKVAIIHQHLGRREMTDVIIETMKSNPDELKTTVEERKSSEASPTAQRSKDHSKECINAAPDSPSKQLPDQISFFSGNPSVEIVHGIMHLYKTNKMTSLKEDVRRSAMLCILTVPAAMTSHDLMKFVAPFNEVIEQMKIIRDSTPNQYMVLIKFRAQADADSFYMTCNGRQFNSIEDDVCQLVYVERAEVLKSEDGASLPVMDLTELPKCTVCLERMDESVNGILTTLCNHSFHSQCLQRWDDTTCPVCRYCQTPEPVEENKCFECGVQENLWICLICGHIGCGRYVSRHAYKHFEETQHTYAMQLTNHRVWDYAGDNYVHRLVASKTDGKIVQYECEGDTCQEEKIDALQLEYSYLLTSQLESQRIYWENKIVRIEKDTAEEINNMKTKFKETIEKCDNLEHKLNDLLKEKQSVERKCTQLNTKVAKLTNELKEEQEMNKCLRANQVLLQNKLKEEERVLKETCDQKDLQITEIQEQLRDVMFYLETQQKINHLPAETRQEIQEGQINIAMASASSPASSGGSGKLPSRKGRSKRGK

As to BRD3 (UniProt Q15059), the log2 fold change in experiment [1] is 0.002; in experiment [2], 1.9 (active); in experiment [3] it was 0; in experiment [4], 1.56 (active); in experiment [5], -0.021.

On to ARFGAP2 (UniProt Q8N6H7), for which the log2 fold change was -0.006 in experiment [1]; 0.039 in experiment [2]; 0.086 in experiment [3]; -0.033 in experiment [4]; 0.006 in experiment [5].

Turning to ACP2 (UniProt P11117), the log2 fold change in experiment [1] was 0.027; in experiment [2] it was -0.023; in experiment [3], 0.008; in experiment [4], -0.023; in experiment [5] it was 0.024.

In the case of BUB1B isoform 3 (UniProt O60566), the log2 fold change in experiment [1] is -0.077; in experiment [2] it was -0.004; in experiment [3] it was 0.1; in experiment [4], 0.01; in experiment [5] it was -0.002.

Turning to AIP (UniProt O00170), the log2 fold change in experiment [1] is -0.031; in experiment [2], 0.078; in experiment [3] it was 0.042; in experiment [4], -0.004; in experiment [5] it was -0.018.

Turning to ARL6IP6 (UniProt Q8N6S5), the log2 fold change in experiment [1] was -0.003; in experiment [2], 0.113; in experiment [3], 0.08; in experiment [4] it was 0.164; in experiment [5] it was 0.118.

As to APH1A (UniProt Q96BI3), the log2 fold change in experiment [1] was -0.015; in experiment [2], 0.009; in experiment [3], -0.21; in experiment [4], -0.08; in experiment [5], -0.153.

As to BMP2K (UniProt Q9NSY1), the log2 fold change in experiment [1] is 0.015; in experiment [2] it was 0; in experiment [3], -0.018; in experiment [4], 0.035; in experiment [5] it was -0.001.

On to BRIP1 (UniProt Q9BX63), for which the log2 fold change in experiment [1] is 0.042; in experiment [2], -0.005; in experiment [3], 0; in experiment [4], -0.042; in experiment [5], 0.122.

Turning to ADPRHL2 (UniProt Q9NX46), the log2 fold change in experiment [1] was -0.09; in experiment [2], 0.08; in experiment [3], 0.034; in experiment [4] it was -0.057; in experiment [5], -0.087.

With ATG9A (UniProt Q7Z3C6), the log2 fold change is 0.018 in experiment [1]; 0.014 in experiment [2]; 0.021 in experiment [3]; -0.028 in experiment [4]; -0.05 in experiment [5].

Take ATL2 (UniProt Q8NHH9): the log2 fold change in experiment [1] is -0.019; in experiment [2], 0.05; in experiment [3] it was 0.091; in experiment [4] it was -0.012; in experiment [5], -0.077.

Regarding AAR2 (UniProt Q9Y312), the log2 fold change in experiment [1] is 0.024; in experiment [2], 0.08; in experiment [3], -0.053; in experiment [4], 0.069; in experiment [5], -0.012.

Regarding BRAF (UniProt P15056), the log2 fold change was -0.04 in experiment [1]; 0.075 in experiment [2]; 0.041 in experiment [3]; -0.018 in experiment [4]; -0.027 in experiment [5].

B4GALT1 (UniProt P15291): the log2 fold change in experiment [1] is 0.034; in experiment [2] it was 0.057; in experiment [3], -0.065; in experiment [4], -0.022; in experiment [5], -0.042.

In the case of BRAP (UniProt Q7Z569), the log2 fold change was -0.058 in experiment [1]; 0.025 in experiment [2]; 0.05 in experiment [3]; 0.081 in experiment [4]; 0 in experiment [5].

For the target ATP9B (UniProt O43861), the log2 fold change is -0.092 in experiment [1]; -0.001 in experiment [2]; 0.055 in experiment [3]; -0.048 in experiment [4]; 0.071 in experiment [5].

With ADH5 (UniProt P11766), the log2 fold change was 0.026 in experiment [1]; 0.024 in experiment [2]; 0.025 in experiment [3]; -0.023 in experiment [4]; 0.017 in experiment [5].

Consider ACP1 isoform 2 (UniProt P24666), for which the log2 fold change in experiment [1] was -0.107; in experiment [2], -0.028; in experiment [3], 0.004; in experiment [4], 0.028; in experiment [5] it was 0.022.

Consider ARFGEF1 (UniProt Q9Y6D6), for which the log2 fold change is -0.012 in experiment [1]; 0.034 in experiment [2]; 0.014 in experiment [3]; -0.063 in experiment [4]; -0.061 in experiment [5].

With BSCL2 isoform 4 (UniProt Q96G97), the log2 fold change in experiment [1] is -0.07; in experiment [2], 0.106; in experiment [3], -0.084; in experiment [4], 0.027; in experiment [5], -0.127.

Turning to ACSL5 isoform 3 (UniProt Q9ULC5), the log2 fold change is -0.024 in experiment [1]; 0.043 in experiment [2]; 0.101 in experiment [3]; 0.057 in experiment [4]; -0.178 in experiment [5].

As for ALDH18A1 (UniProt P54886), the log2 fold change in experiment [1] is -0.107; in experiment [2], -0.038; in experiment [3] it was 0.028; in experiment [4] it was 0.018; in experiment [5], 0.02.

As to ALG14 (UniProt Q96F25), the log2 fold change in experiment [1] was -0.008; in experiment [2], 0.019; in experiment [3] it was 0.241; in experiment [4], 0.051; in experiment [5], 0.006.
